The results in this text go back to PubChem BioAssay AID651928 (Vanderbilt Specialized Chemistry Center, 2012).

The test addresses Histone deacetylase 4 (Homo sapiens) (UniProt P56524). Kind of test: HDAC4 enzyme inhibition, profiling panel, selectivity assay for E-cadherin restoration project, biochemical, HDAC isoform panel (AID 651928). Particulars: recombinant HDAC4, fluorogenic substrate deacetylation; series mostly up to 10 µM.

Activity calls are given as the source filed them. No rule for the calls is given here.

Sequence of Histone deacetylase 4 (Homo sapiens) (P56524 whole entry, looked up, canonical isoform): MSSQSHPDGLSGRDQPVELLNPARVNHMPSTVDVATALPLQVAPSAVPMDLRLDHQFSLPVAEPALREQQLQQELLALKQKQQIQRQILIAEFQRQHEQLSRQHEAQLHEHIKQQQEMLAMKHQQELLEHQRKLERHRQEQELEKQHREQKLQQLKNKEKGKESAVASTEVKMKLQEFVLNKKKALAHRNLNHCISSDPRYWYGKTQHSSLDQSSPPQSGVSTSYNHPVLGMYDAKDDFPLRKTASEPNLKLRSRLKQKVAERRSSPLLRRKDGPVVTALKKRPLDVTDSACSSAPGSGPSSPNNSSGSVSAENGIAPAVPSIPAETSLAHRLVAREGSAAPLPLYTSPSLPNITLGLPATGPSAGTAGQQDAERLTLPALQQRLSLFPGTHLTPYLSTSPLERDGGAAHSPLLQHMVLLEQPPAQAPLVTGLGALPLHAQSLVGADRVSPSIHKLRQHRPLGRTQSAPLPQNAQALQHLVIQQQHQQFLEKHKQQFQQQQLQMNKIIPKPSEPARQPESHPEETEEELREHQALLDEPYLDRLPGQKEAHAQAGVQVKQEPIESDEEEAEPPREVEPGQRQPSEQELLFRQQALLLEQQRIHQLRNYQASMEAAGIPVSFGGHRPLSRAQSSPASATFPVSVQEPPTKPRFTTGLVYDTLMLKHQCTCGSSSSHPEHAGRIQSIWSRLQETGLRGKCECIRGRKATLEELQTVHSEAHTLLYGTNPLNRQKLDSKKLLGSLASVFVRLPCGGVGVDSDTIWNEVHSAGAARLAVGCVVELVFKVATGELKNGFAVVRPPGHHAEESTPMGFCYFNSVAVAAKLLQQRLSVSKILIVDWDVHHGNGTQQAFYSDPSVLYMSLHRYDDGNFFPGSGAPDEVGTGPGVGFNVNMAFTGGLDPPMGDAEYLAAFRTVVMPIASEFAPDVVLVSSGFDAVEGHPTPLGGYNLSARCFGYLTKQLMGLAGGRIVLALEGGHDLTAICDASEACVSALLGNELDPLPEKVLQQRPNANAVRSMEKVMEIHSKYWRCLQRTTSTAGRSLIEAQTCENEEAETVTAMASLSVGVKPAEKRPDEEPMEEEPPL

For `O=C(NCCCNC(=O)c1ccc[nH]c1=O)c1cc(-c2ccccc2)on1`, the outcome was inactive.
